Mm-Cpn inhibitor: M. maripaludis TRiC chaperonin inhibition; purified Mm-Cpn ATPase, ADP Transcreener TR-FRET; Potency, µM (doses to about 76.9 µM), inactives show at the highest dose activity, negative = inhibition, hits mostly inhibitors; 330,000 compounds, 0.031% hits; AID 504842; note: potency is the fitted concentration of half-maximal effect; % is set by controls: 0 for no effect and ±100 for the full control effect; nearly all actives have a fitted effect of over 80% in size
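ATPase turnover read by TR-FRET ADP competition (Eu cryptate antibody/ADP-d2, 665/590 nm): 10uM ATP final, 25nM Mm-CPN final, 30 min 37degC after 10-min compound preincubation, pH 7.4 Tris/KCl/MgCl2/DTT buffer.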
TDP43 rescue: TDP-43 toxicity inhibition in yeast; Potency, µM (series often up to 46.1 µM), inactives show top-dose growth rescue (activation), usual class: activators; TDP-43 expressing yeast growth rescue, BacTiter-Glo, 24 h; 410,000 compounds, 1.8% hits; note: potency is the fitted concentration of half-maximal effect; % of control where 0% means no effect; nearly all actives have a fitted effect of over 50% in size
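Galactose-induced TDP-43 yeast, OD600=0.02, compound pinned; 24 hr, 30 deg C; BacTiter-Glo luminescence for growth. Inhibitors of TDP-43 toxicity read as activators.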
FUS yeast rescue: FUS proteinopathy suppression in yeast; 390,000 compounds, 0.24% hits; S. cerevisiae FUS-expressing, growth rescue, OD600, 24 h; Potency, µM (top dose mostly 76.6 µM), hits mostly activators;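 note: potency is the fitted concentration of half-maximal effect; plate controls were DMSO vehicle for no effect and reference control for full effect; nearly all actives have a fitted effect of over 55% in size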
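Steps: raffinose overnight preculture; dilution to OD 0.005 in 2% galactose minimal medium; compound addition (concentration series); 24hr at 30C, 99% humidity; absorbance read at 600 nm.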
CCT modulator: modulators of cytosolic chaperonin (CCT/TRiC) activity. purified chaperonin ATPase assay, HTRF ADP detection, 30 min. activity change, % (concentration not given with the values), hits read low. 360,000 compounds, 0.3% hits; in the data active = activity change below about -30%; note: % is set by controls: 0 for no effect and ±100 for the full control effect
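Nucleotide hydrolysis assay: TRiC at 20–40 nM final (set by batch activity) with 10 uM ATP, 30 min at 37 °C, in presence of 76 uM compound. Detection by competitive ADP HTRF, 30 min ambient.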
Abeta yeast res: compounds reversing amyloid beta toxicity in yeast; yeast expressing A-beta42, growth rescue, OD600, 48 h; response scale: 0% DMSO, 100% iron-clioquinol control; Potency, µM (doses to about 46.1 µM), hits mostly activators; 410,000 compounds, 0.063% hits; AID 1347071; note: potency is the fitted concentration of half-maximal effect; nearly all actives have a fitted effect of over 55% in size
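Growth rescue measured by 600 nm absorbance after 48 h yeast culture at 30 C with compound. Values normalized between DMSO and an equimolar ferric chloride plus clioquinol control.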
aSyn yeast inh: rescues yeast growth from alpha-synuclein toxicity; Yeast expressing alpha-synuclein, growth rescue, BacTiter-Glo, 24 h; Potency, µM (titrated, usually from 46.1 µM), for the others: at the top dose growth rescue (activation), hits mostly activators; 370,000 compounds, 0.14% hits; AID 652106; note: potency is the fitted concentration of half-maximal effect; % of control where 0% means no effect; nearly all actives have a fitted effect of over 65% in size
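Galactose-induced alpha-syn yeast (OD600=0.02, raffinose-pregrown) + pinned cpd, 24 hr, 30 deg C; growth by BacTiter-Glo luminescence. Growth restoration scores as activation.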
Starred values were filed as active, the others as inactive; i = inactive; ? = inconclusive; nt = no result given; [ ] = remark or other dose. Only some compounds are listed: those with a hit (about 2.3% of all), similar ones and a draw of the others. Unless noted, calls come from the whole dose curve; as a rule, active = well fitted curve in the direction sought with a large enough effect; inconclusive = small, poorly fitted or top-dose-only effect, or another doubt; inactive = no such curve, though single readings can be large; an effect the other way counts as inactive or inconclusive.

SMILES | Mm-Cpn inhibitor | TDP43 rescue | FUS yeast rescue | CCT modulator | Abeta yeast res | aSyn yeast inh
CC(C)CN1C(=O)/C(=C/c2ccco2)NC1=S | 0.3% | ? | i | -1.8 | i | -7.1%
COc1ccc(C2/C(=C(\O)c3cc(C)ccc3C)C(=O)C(=O)N2CCN(C)C)cc1OC (configuration not stated) | 0.3% | -16.8% | i | -80.0* | i | -8.4%
COc1ccccc1/C=C/c1ccnc2ccccc12 | nt | nt | nt | nt | nt | 5.7%
Cc1ccc(-c2nnc(Nc3ccc(F)cc3)c3ccccc23)cc1S(=O)(=O)NC(C)C | nt | 0.0% | i | nt | i | nt
O=C(O)c1cc2c(s1)-c1ccccc1OC2 | -8.6% | 31.6µM* | i | -1.9 | i | -4.1%
O=C(NCCc1csc(-c2ccc(F)cc2)n1)c1cccc(F)c1 | nt | 15.8µM* | i | nt | i | nt
COc1cccc(C2c3c(ncn(-c4ccccc4)c3=N)Oc3ccc4ccccc4c32)c1OC (configuration not stated) | nt | nt | i | nt | nt | nt
O=C1CN(S(=O)(=O)c2ccc([N+](=O)[O-])cc2)CC(=O)N1 | -1.9% | -9.2% | i | -51.8* | i | -3.4%
O=C(COC(=O)c1cc([N+](=O)[O-])ccc1N1CCOCC1)c1ccccc1 | -8.9% | 20µM* | i | 0.9 | i | 5.2%
Cc1ccc(NCc2cccn2-c2nnc(N3CCC(C(=O)NCc4ccc(OC(C)C)cc4)CC3)s2)cc1 | nt | 21.7% | ? | nt | i | nt
COc1ccc(C2N=C(Nc3nc4ccccc4o3)NC3=C2C(=O)CC(C)(C)C3)cc1 (configuration not stated) | nt | nt | nt | nt | nt | 1.3%
O=C(Nc1ccc([N+](=O)[O-])cc1)C1COc2ccccc2O1 (configuration not stated) | 1.2% | ? | i | 0.3 | 8.91µM* | 2.3%
COc1ccc(N2CCN(C(=O)c3cn(CC(C)C)c(=O)c4c3c3ccccc3n4C)CC2)cc1 | nt | ? | ? | nt | i | nt
N#Cc1ccc(NC(=O)OC2CCC23CCC(c2ccccc2)CC3)cc1 (configuration not stated) | nt | nt | i | nt | nt | nt
Cc1ccc(-n2ccnc(NCc3cccs3)c2=O)cc1C | nt | 15.8µM* | i | nt | i | nt
O=S(=O)(/C=C/c1ccccc1)NCc1ccccc1Cl | 0.1% | 11.2µM* | i | -1.1 | i | 12.2%
COc1ccccc1CNC(=O)C(=O)NCC(c1cccs1)S(=O)(=O)c1ccc(F)cc1 (configuration not stated) | nt | 6.6% | 28.2µM* | nt | i | nt
CCOC(=O)C(Cc1nc(OCc2ccccc2)cc(OCc2ccccc2)n1)=NO | nt | 0.0% | nt | -4.8 | i | 14.7%
CCN1CCN(C(=O)c2ccc3c(c2)N(Cc2ccc(Cl)cc2)C(=O)c2ccccc2S3(=O)=O)CC1 | nt | 10.7% | i | nt | i | nt
CC1(C(=O)NCC2CCCCC2)CCN1C(=O)Cc1ccc(-c2ccccc2)cc1 (configuration not stated) | nt | 20µM* | ? | 0.2 | i | 20.5%
CCC/C(=C1/c2ccccc2C(=O)N1c1ccccc1)c1ccc2[nH]ccc2c1 | -6.4% | 14.1µM* | i | 1.0 | i | -44.0%
CCn1ccc2c(OCC(=O)Nc3ccc(C)c(Cl)c3)cccc2c1=O | nt | 22.4µM* | ? | nt | i | nt
C#CCCC(=O)O[C@H]1CCC[C@@]2(C(=O)N(Cc3ccccc3)c3ccccc32)[C@H]1NC(=O)CCc1ccccc1 | nt | nt | i | nt | nt | nt
Cc1ccc(Nc2ccc([N+](=O)[O-])cn2)cc1Cl | -0.5% | 0.891µM* | i | -0.7 | i | -0.4%
COc1ccc(Br)cc1S(=O)(=O)NCCc1cccs1 | 0.4% | 20µM* | i | 1.8 | i | ?
SMILES | Mm-Cpn inhibitor | TDP43 rescue | FUS yeast rescue | CCT modulator | Abeta yeast res | aSyn yeast inh
O=C(CC(=O)c1cc(Cl)ccc1O)c1ccccc1 | -14.0% | 10µM* | i | -1.4 | i | ?
CC(C)CN1C(=O)/C(=C/c2cccs2)NC1=S | -1.2% | 25.1µM* | i | 0.2 | i | -22.6%
COc1ccc(C(=O)OCc2c(-c3ccccc3)ncc3ccccc23)cc1 | -11.9% | ? | ? | -0.8 | i | 19.1%
Cc1cc(C)c(NC(=O)c2cc3c(=O)n4ccccc4nc3n2C)c(C)c1 | nt | 35.5µM* | i | nt | i | nt
Cc1cc(NC(=O)c2ccc(Cl)cc2Cl)n(-c2ccccc2)n1 | -1.2% | 20µM* | i | -1.1 | i | -4.6%
O=C(c1ccccc1Cc1ccccc1)N1CCN(S(=O)(=O)c2ccc(F)cc2)CC1 | 0.6% | ? | i | -0.3 | i | 1.6%
C[C@H]1[C@@H](OC(=O)Nc2ccccc2C(F)(F)F)CC[C@@]23CCCN2C(=O)CCC[C@@H]13 | nt | nt | i | nt | nt | nt

Bioassay records (PubChem)
